One assay addresses Albumin (Bos taurus) (UniProt P02769). The experiment in a line: compounds binding labelled BSA control protein – biochemical, small-molecule microarray, Alexa647 label, 635/667 nm fluorescence, artefact control for SMM control protein annotation, profiling panel (AID 1118).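 Further: score merges 667 nm emission intensity and signal-to-noise per printed compound spot.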 As to conditions: BSA-A647 binding, fluorescence 635 nm, higher = more signal.
Assay [1] in a line: probe aXIP binding to arrayed compounds – biochemical, NeuroSMM set, 635/667 nm fluorescence, primary screen (AID 1119).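 Further: probe is the protein aXip251-270 applied at 1 µg/mL to compound-printed slides; binding of probe to printed compounds measured as 667 nm fluorescence plus signal to noise.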 Particulars: small-molecule microarray, higher = more signal, called active from +8 up or from −8 down.
Assay [2] can be described thus: probe aNOTCH3 binding on compound microarray – biochemical, small-molecule microarray, 635/667 nm fluorescence, primary screen (AID 1120).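 Further: probe is a biotin-tagged antibody raised against NOTCH3 rather than NOTCH3 protein; score merges spot fluorescence near 667 nm with spot signal to noise.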 As to conditions: higher = more signal.
The nature of assay [3]: probe aNOTCH2 binding on compound microarray – biochemical, small-molecule microarray, 635/667 nm fluorescence, primary screen (AID 1121).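 Further: score merges feature fluorescence read at 667 nm with its signal to noise.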 As to conditions: higher = more signal.
For assay [4], the target named is Carbonic anhydrase 2 (Homo sapiens) (UniProt P00918). Nature of the assay: compounds binding carbonic anhydrase 2 – biochemical, small-molecule microarray, Alexa647-labelled CAII, profiling panel (AID 1122). As to conditions: CAII-A647 binding fluorescence, higher = more signal.
A short description of assay [5]: COS7 lysate on small-molecule microarray, probe aHis, 635 nm (AID 1123).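 Further: z-score combines 667nm fluorescence intensity with signal-to-noise per printed compound spot.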 As to conditions: COS7 cell lysate, fluorescence, higher = more signal.
The nature of assay [6]: probe aLAP1 signal on lysate-treated microarray – cell lysate, small-molecule microarray, COS7 lysate, primary screen (AID 1124).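 Further: lysate comes from COS7 cells expressing LAP1 and is applied at 0.3 µg/mL; score merges spot fluorescence near 667 nm with signal-to-noise over triplicate slides.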 As to conditions: probe aLAP1, fluorescence, higher = more signal.
The subject of a further assay is Sam68 (KHDRBS1). The experiment in a line: compounds binding KHDRBS1 protein – biochemical, small-molecule microarray, 635 nm fluorescence, primary screen (AID 1125).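 Further: score merges 667 nm channel intensity with signal to noise over triplicate slides.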 Particulars: higher = more signal.
In assay [7] the test system is Chordin-like protein 2 (CHRDL2). Nature of the assay: compounds binding chordin-like 2 – biochemical, small-molecule microarray, 635 nm fluorescence, primary screen (AID 1126).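 Further: printed compound slides probed with Chrdl2 protein at 4 µg/mL for 1 h at 4 C; score merges 667 nm emission intensity with signal to noise over three replicate slides.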 As to conditions: fluorescence 635 nm, higher = more signal.
Assay [8] concerns the target Concanavalin-A (Canavalia ensiformis) (UniProt P02866). Nature of the assay: compounds binding concanavalin A lectin – biochemical, small-molecule microarray, Alexa647 label, 635 nm, artefact control for SMM control protein annotation, primary screen (AID 1127).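 Further: z combines 667 nm emission intensity with signal-to-noise across three replicate slides.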 As to conditions: ConA-A647 binding fluorescence, higher = more signal.
A short description of assay [9]: compounds binding Alexa647 anti-His antibody – biochemical, small-molecule microarray, 635 nm fluorescence, artefact control for SMM control protein annotation, primary screen (AID 1128).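 Further: score merges feature fluorescence with signal-to-noise for each printed compound spot.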 Particulars: higher = more signal.
Assay [10] deals with Human papillomavirus type 1a E7 protein (residues 1-88). The experiment in a line: HPV1a E7 small-molecule binders, primary screen, biochemical, small-molecule microarray, residues 1-88, 635 nm (AID 1129). Particulars: small-molecule microarray binding, fluorescence 635 nm; higher = more signal.
In assay [11] the target is Focal adhesion kinase 1 (Homo sapiens) (UniProt Q05397). The experiment in a line: PTK2 protein binding on printed compound slides – biochemical, small-molecule microarray, 635/667 nm fluorescence, BSA, DTT, primary screen (AID 1130).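 Further: composite of spot emission at 667 nm and signal to noise over triplicate slides.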 Particulars: 635 nm fluorescence, higher = more signal.
Sequence of Focal adhesion kinase 1 (Homo sapiens) (Q05397 whole entry, looked up): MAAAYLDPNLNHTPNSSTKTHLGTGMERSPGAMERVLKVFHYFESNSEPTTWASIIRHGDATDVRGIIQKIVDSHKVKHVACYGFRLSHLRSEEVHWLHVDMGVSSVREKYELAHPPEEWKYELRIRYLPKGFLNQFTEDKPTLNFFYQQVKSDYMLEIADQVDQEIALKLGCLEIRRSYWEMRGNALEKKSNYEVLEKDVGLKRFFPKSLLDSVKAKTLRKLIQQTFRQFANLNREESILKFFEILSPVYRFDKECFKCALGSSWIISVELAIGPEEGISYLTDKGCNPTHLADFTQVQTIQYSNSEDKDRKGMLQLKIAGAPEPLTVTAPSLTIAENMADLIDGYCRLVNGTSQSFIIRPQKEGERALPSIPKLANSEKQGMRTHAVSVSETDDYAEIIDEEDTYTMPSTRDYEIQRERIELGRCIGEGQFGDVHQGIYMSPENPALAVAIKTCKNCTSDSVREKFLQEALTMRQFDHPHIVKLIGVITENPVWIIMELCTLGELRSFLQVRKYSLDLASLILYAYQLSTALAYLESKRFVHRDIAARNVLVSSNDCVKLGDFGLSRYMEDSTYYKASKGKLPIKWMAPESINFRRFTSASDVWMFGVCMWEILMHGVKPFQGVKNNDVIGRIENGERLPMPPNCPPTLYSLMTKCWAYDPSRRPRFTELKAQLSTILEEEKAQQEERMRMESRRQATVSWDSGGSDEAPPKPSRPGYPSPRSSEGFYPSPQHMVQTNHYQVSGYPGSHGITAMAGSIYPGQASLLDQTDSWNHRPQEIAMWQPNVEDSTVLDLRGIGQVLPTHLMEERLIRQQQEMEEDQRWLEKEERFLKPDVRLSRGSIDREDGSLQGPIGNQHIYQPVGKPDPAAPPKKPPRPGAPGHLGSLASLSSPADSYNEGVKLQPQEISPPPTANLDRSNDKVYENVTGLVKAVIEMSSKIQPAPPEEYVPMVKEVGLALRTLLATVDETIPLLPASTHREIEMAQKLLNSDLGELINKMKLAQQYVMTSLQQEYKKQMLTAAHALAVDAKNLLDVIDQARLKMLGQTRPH
Assay [12] deals with Fibrinogen (Alexa647-labelled). The experiment in a line: Alexa647-fibrinogen binding to printed small molecules – biochemical, small-molecule microarray, 635/667 nm fluorescence, artefact control for SMM control-protein annotation, profiling panel (AID 1131).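 Further: z-score merges 667 nm fluorescence with per-spot signal-to-noise over triplicate slides.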 Particulars: fibrinogen-A647 binding fluorescence, higher = more signal.
The target in assay [13] is Follistatin (Homo sapiens) (UniProt P19883). Nature of the assay: FST protein binding to printed compounds – biochemical, small-molecule microarray, 635/667 nm fluorescence, primary screen (AID 1132). Particulars: 635 nm fluorescence, higher = more signal.
Sequence of Follistatin (Homo sapiens) (P19883 whole entry, looked up): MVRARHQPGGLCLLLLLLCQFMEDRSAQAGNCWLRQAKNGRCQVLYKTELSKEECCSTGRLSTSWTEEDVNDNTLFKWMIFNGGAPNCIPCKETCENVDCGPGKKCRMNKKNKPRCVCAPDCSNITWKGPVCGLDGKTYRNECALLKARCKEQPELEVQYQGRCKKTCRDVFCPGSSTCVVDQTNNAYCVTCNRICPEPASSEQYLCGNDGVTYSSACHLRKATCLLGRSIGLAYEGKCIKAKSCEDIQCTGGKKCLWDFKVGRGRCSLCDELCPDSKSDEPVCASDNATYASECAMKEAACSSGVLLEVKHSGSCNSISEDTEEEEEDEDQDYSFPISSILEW
Assay [14] concerns the target Fibroblast growth factor 2 (Homo sapiens) (UniProt P09038). Nature of the assay: basic fibroblast growth factor binding to printed compounds – biochemical, small-molecule microarray, 635/667 nm fluorescence, primary screen (AID 1133). As to conditions: FGF2, fluorescence 635/667, higher = more signal.
Assay [15] in a line: JC-1 mitochondrial potential readout, lung cancer cells – cell-based, A549, JC-1 fluorescence, basal, 24 h, 100 nL, profiling panel (AID 1138).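 Further: A549 lung adenocarcinoma cells under basal conditions with no added stimulus; test concentration not given here.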 Particulars: higher = more signal.
Another assay has as its system Lefty1. Nature of the assay: Lefty1 protein binding to printed compounds – biochemical, small-molecule microarray, 635/667 nm fluorescence, primary screen (AID 1139). As to conditions: fluorescence 635/667, higher = more signal.
The test system of assay [16] is wheat germ agglutinin (Triticum aestivum), Alexa647-labelled. Nature of the assay: Alexa647-WGA lectin binding to printed small molecules – biochemical, small-molecule microarray, 635/667 nm fluorescence, artefact control for SMM control-protein annotation, profiling panel (AID 1140).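 Further: score merges 667 nm feature emission with signal to noise over triplicate slides.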 As to conditions: WGA-A647 binding, 635 nm fluorescence, higher = more signal.
Assay [17] addresses Luciferin 4-monooxygenase (Photinus pyralis) (UniProt P08659). The experiment in a line: inhibition of purified Photinus pyralis luciferase – biochemical, luminescence, purified enzyme, 2006 set, primary screen (AID 1141).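 Further: cell-free assay with purified firefly luciferase at 100 ng per well in PBS; test concentration not given here.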 Particulars: purified firefly luciferase, SteadyGlo luminescence, 30 min; higher = more signal, called active from +8 up or from −8 down.

Active and inactive are the calls of the source.

The text below walks through data of PubChem BioAssay.

Sequence of Fibroblast growth factor 2 (Homo sapiens) (P09038 whole entry, looked up): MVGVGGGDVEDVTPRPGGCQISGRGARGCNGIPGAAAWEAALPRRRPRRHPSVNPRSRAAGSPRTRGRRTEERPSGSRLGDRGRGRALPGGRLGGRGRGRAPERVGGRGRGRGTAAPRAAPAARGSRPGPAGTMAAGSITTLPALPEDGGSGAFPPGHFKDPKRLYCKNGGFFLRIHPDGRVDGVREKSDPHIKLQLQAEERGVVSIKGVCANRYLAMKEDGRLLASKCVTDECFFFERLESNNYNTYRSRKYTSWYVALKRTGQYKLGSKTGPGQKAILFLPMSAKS
Sequence of Albumin (Bos taurus) (P02769 whole entry, looked up): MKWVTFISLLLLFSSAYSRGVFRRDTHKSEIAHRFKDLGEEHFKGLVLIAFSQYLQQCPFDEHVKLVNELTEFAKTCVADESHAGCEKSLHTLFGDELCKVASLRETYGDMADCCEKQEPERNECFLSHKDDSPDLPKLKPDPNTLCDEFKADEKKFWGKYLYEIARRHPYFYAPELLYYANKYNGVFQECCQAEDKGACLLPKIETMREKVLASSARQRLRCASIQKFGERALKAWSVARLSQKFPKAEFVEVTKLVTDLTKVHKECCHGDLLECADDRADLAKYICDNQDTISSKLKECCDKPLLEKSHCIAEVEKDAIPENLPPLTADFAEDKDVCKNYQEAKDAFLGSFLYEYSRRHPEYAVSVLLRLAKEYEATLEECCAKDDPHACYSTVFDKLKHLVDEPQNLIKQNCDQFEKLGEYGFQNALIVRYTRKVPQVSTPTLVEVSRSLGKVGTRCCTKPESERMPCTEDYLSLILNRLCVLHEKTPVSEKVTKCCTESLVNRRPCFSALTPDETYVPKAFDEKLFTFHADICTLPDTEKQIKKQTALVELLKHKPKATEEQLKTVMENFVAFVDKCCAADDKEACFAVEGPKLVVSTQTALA
Sequence of Luciferin 4-monooxygenase (Photinus pyralis) (P08659 whole entry, looked up): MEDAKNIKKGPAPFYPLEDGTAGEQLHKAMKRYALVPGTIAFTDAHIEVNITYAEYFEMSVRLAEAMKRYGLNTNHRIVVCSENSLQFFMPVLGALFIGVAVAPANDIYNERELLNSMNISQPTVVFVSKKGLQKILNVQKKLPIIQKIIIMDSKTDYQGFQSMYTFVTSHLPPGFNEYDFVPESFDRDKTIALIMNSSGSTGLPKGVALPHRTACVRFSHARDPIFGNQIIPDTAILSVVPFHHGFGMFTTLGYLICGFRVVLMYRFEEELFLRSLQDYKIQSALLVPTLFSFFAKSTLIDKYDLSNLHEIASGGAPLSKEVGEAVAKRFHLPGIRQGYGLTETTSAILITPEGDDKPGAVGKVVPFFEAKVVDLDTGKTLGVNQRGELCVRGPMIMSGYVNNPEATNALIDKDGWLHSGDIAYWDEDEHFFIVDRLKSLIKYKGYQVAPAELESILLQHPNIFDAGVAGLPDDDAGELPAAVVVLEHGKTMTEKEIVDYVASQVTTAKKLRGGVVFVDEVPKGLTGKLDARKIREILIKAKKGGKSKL
Sequence of Concanavalin-A (Canavalia ensiformis) (P02866 whole entry, looked up): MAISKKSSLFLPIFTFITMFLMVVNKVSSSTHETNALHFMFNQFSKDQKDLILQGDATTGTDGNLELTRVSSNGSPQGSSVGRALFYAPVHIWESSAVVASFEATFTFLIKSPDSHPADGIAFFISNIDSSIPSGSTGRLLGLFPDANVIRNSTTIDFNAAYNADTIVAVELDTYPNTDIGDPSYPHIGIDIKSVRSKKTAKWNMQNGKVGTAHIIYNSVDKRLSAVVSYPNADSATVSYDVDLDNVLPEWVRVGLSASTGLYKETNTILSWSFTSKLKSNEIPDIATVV

As for `COc1ccc(O[C@H]2C=C[C@@H](c3ccccc3)O[C@@H]2CON=C2c3cc(OC)ccc3O[C@H](c3cccc(OC)c3)[C@H]2O)cc1`, the composite z-score is 0.322 in the assay with Albumin (Bos taurus); -0.122 in assay [2]; -0.255 in [3]; 0.417 in assay [4]; 0.567 in assay [5]; 1.15 in [6]. For the same compound, the composite z-score was 0.164 in the assay with Sam68 (KHDRBS1); 0.171 in [7]; -0.996 in assay [8]; -0.622 in assay [9]; 0.463 in [10]; 0.121 in assay [11]. In addition, the composite z-score in assay [12] is -0.413; in assay [13], 0.618; in assay [14], 1.63; with Lefty1, 1.1; in [16] it was 0.701. Also, in [1], the composite Z-score was -0.222 (inactive). Further, the results for the z-score in assay [15] and in assay [17] were 0.0904 and 1.16 (inactive), respectively.

For `CC(=O)OC[C@H]1O[C@H](CC=NOC(C)CN2CCCCc3nc(C)c(C)cc32)C=C[C@@H]1OC(C)=O` (stereo not given in full), the composite z-score in the assay with Albumin (Bos taurus) worked out at 0.486; in assay [2], 0.678; in assay [3] it was 0.0312; in [4] it was 0.0236; in assay [5], 0.511; in assay [6], 0.333. The composite z-score with Sam68 (KHDRBS1) turned out to be 1.31; in [7] it was 1.33; in assay [8], 0.902; in assay [9], 0.544; in [10] it was 0.819; in [11], 0.0336. In addition, the composite z-score in [12] amounted to 0.495; in assay [13], 1.23; in assay [14], 0.773; in the assay with Lefty1, 1.55; in [16] it was 0.73. The composite Z-score in [1] was -1.11 (inactive). For the same compound, the values for the z-score in [15] and in assay [17] were -0.683 and 1.46 (inactive), respectively.

Turning to `CCN1C(=O)[C@H]2[C@H]3[C@H](O)[C@H](O)CC(=NO[C@H](C)c4cn([C@@H]5COC[C@H]5O)nn4)[C@@H]3CC[C@H]2C1=O`, the composite z-score is 0.0418 with Albumin (Bos taurus); -0.0948 in [2]; -0.04 in assay [3]; -0.281 in [4]; 0.151 in [5]; -0.0932 in [6]. For the same compound, the composite z-score with Sam68 (KHDRBS1) is 0.126; in assay [7], 0.244; in assay [8] it was -0.0703; in assay [9], -1.33; in assay [10], -0.0712; in assay [11], 0.339. Moreover, the composite z-score is 0.178 in assay [12]; -0.537 in assay [13]; 0.092 in [14]; 0.371 in the assay on Lefty1; -0.215 in assay [16]. The composite Z-score in [1] was -0.115 (inactive). Also, the z-score was -0.444 in assay [15] and 0.846 (inactive) in [17].

For `CCOC(=O)NN=C1C[C@@H](O)[C@@H](O)[C@@H]2[C@@H]3C(=O)N(C[C@@H]4CCCO4)C(=O)[C@@H]3CC[C@H]12`, the composite z-score is 0.34 with Albumin (Bos taurus); -0.0057 in [2]; -0.15 in assay [3]; -0.144 in [4]; 0.19 in [5]; 0.299 in assay [6]. The composite z-score in the assay with Sam68 (KHDRBS1) came out at 0.31; in [7], 0.245; in [8] it was 0.111; in [9], 0.57; in assay [10] it was 0.317; in assay [11] it was 0.43. Further, the composite z-score was 0.835 in assay [12]; 0.308 in assay [13]; 0.342 in assay [14]; 0.293 in the assay on Lefty1; 0.0337 in assay [16]. Also, the composite Z-score in assay [1] was -0.161 (inactive). For the same compound, the z-score was -0.311 in assay [15] and 0.515 (inactive) in [17].

Consider `COC(=O)CC=C[C@@H](C)[C@@H](C=NOC[C@@H](O)[C@H]1O[C@@H]2OC(C)(C)O[C@@H]2[C@H]1O)OC`, for which the composite z-score in the assay with Albumin (Bos taurus) was -0.0287; in [2], -0.0647; in assay [3] it was -0.13; in [4], -0.131; in assay [5], -0.104; in assay [6], 0.149. In addition, the composite z-score with Sam68 (KHDRBS1) stood at 0.444; in assay [7], 0.744; in assay [8], 0.333; in assay [9] it was 1.57; in assay [10] it was 0.612; in [11], 0.167. Also, the composite z-score came out at 0.0843 in assay [12]; 0.834 in assay [13]; 0.943 in [14]; 0.59 in the assay on Lefty1; 0.006 in [16]. In addition, in assay [1], the composite Z-score is -0.931 (inactive). For the same compound, the z-score in [15] was 0.0187; in [17], -0.512 (inactive).
